Molecules are shown by their SMILES. Values without a mark were called inactive.

Holding throughout (assay): log2 ratio of Biotin-Ahx-Ub-VS probe labelling (fragment/DMSO); higher = less target engagement (more negative = stronger competition), active = hit call of the paper (q ≤ 0.05, log2 ratio ≤ -1)
Holding throughout (settings): compound concentration: 200 uM; treatment time: 3 h

In one assay the target is T1, OTUD6B (UniProt Q8N6M0).
T1 sequence (whole entry): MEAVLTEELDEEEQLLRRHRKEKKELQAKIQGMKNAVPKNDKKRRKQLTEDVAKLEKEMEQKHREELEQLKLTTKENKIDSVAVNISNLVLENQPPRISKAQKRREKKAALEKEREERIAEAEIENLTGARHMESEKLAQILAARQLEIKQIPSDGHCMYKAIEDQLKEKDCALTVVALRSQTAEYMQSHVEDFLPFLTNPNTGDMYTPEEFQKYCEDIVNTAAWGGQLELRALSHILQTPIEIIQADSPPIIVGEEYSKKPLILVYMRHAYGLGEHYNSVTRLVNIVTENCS
The gist of the method:
(§1)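 HEK293T lysate in Tris/CHAPS/IGEPAL buffer with protease inhibitors (495 µg per sample) was given fragment at 200 µM or vehicle for 3 h, in triplicate. It then received Biotin-Ahx-Ub-VS at 0.5 µM final for 1 h. Labelled DUBs were NeutrAvidin-enriched, digested with LysC and trypsin, and run by diaPASEF LC-MS/MS. Values are average log2 fragment/vehicle ratios by unpaired t-test on global-median-normalised Spectronaut quantities of proteins with ≥2 unique peptides.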

The next assay has as its target T2, OTUD7B (UniProt Q6GQQ9).
T2 sequence (whole entry): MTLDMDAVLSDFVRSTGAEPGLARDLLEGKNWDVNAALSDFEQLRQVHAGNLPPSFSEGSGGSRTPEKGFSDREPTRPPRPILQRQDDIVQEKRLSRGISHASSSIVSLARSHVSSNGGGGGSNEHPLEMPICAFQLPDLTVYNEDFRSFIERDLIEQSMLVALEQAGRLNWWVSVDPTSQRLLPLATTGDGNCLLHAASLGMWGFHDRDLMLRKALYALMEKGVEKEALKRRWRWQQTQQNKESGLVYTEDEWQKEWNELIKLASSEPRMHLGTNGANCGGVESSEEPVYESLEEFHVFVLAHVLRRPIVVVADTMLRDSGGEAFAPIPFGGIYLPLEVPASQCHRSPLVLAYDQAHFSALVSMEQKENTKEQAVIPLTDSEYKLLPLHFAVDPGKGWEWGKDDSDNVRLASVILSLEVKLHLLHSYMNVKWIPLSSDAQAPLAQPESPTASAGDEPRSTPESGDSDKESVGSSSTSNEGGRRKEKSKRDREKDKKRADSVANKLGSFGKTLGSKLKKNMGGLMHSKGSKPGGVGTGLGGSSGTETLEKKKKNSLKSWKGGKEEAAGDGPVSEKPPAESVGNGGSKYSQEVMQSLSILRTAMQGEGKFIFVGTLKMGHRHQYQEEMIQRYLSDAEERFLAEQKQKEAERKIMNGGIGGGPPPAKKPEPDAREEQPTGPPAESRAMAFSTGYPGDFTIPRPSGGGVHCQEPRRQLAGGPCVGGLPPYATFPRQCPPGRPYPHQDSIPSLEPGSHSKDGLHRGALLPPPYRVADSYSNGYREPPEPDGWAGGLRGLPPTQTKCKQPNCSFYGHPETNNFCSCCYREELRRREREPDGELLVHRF
The gist of the method:
as §1

The target of another assay is PRPF8 (UniProt Q6P2Q9). The gist of the method:
as §1

For the next assay, the target named is T3, PSMD7 (UniProt P51665).
T3 sequence (whole entry): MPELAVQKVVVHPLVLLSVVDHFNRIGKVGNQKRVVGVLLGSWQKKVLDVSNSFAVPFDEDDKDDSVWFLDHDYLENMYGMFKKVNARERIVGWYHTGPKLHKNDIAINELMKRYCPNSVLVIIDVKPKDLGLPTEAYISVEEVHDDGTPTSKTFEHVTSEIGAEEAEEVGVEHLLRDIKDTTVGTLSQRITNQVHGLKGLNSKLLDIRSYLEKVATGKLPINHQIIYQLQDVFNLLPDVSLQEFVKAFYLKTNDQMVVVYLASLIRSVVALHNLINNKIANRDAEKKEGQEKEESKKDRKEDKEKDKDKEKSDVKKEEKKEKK
The gist of the method:
as §1

A further assay concerns the target UCHL1 (UniProt P09936). The gist of the method: as §1
The target of another assay is T4, UCHL3 (UniProt P15374).
T4 sequence (whole entry): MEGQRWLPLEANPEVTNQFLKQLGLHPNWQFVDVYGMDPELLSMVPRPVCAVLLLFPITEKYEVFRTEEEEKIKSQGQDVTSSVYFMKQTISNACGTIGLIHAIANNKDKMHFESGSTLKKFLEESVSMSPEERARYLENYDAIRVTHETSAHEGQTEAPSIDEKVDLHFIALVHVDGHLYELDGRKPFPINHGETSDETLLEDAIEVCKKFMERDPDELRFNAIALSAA
The gist of the method:
as §1

For a further assay, the target named is T5, UCHL5 (UniProt Q9Y5K5).
T5 sequence (whole entry): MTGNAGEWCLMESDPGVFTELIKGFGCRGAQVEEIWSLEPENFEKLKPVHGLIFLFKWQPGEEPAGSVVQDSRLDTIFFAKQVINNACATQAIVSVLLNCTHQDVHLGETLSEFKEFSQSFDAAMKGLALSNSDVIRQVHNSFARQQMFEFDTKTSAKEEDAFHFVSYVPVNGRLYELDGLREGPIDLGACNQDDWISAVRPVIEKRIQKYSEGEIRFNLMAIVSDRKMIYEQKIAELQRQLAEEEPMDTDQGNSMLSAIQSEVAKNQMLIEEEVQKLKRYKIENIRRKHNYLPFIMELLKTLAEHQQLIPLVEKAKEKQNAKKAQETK
The gist of the method: as §1

The next assay concerns the target USP10 (UniProt Q14694). The gist of the method: as §1
For another assay, the target named is T6, USP15 (UniProt Q9Y4E8).
T6 sequence (whole entry): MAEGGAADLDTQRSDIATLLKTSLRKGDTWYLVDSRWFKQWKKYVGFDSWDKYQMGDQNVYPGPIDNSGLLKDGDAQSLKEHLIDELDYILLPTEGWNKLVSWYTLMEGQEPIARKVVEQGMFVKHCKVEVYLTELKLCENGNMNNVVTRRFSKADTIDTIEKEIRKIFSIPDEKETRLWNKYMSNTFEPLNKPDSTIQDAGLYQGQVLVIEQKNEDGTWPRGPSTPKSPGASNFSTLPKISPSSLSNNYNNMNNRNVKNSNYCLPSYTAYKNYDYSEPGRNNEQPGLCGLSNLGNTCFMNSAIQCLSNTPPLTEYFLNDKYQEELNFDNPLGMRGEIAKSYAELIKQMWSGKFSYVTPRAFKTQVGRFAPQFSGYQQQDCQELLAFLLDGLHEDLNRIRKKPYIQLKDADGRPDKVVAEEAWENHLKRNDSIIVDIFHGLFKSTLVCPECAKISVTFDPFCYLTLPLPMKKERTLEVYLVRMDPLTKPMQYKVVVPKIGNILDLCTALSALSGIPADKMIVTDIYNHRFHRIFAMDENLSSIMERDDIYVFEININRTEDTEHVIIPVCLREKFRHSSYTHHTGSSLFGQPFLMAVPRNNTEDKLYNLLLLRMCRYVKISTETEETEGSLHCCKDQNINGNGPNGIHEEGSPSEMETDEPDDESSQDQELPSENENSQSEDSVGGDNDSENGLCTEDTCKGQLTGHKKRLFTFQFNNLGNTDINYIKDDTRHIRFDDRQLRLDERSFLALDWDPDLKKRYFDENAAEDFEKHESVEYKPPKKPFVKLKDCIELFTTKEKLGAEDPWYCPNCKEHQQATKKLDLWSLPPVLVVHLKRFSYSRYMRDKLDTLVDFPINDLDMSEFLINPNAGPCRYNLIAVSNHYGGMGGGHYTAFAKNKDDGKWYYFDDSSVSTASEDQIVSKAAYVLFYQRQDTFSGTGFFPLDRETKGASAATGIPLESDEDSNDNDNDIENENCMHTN
The gist of the method: as §1

Another assay addresses USP16 (UniProt Q9Y5T5). The gist of the method: as §1

Sequence of USP16 (Q9Y5T5 whole entry, looked up): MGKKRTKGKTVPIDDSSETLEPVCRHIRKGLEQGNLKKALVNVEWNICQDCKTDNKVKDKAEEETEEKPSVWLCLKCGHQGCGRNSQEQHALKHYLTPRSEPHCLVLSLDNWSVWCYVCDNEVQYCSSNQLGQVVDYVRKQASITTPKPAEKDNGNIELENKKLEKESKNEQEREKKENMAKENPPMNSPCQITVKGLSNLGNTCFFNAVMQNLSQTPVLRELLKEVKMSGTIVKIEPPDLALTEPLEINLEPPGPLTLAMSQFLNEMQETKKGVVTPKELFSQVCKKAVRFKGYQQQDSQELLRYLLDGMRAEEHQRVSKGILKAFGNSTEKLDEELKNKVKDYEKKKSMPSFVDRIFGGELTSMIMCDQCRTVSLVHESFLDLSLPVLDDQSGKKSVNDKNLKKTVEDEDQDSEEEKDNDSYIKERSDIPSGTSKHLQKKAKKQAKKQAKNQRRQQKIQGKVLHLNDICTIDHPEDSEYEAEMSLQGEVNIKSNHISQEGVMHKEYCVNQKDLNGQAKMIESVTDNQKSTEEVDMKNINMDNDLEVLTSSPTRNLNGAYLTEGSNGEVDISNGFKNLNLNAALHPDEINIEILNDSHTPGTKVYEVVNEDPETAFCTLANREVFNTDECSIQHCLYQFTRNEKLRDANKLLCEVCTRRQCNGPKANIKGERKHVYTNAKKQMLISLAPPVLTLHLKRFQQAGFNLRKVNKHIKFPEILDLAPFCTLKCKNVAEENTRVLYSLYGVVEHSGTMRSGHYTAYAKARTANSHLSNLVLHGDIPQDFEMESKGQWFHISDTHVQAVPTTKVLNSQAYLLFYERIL
Sequence of USP10 (Q14694 whole entry): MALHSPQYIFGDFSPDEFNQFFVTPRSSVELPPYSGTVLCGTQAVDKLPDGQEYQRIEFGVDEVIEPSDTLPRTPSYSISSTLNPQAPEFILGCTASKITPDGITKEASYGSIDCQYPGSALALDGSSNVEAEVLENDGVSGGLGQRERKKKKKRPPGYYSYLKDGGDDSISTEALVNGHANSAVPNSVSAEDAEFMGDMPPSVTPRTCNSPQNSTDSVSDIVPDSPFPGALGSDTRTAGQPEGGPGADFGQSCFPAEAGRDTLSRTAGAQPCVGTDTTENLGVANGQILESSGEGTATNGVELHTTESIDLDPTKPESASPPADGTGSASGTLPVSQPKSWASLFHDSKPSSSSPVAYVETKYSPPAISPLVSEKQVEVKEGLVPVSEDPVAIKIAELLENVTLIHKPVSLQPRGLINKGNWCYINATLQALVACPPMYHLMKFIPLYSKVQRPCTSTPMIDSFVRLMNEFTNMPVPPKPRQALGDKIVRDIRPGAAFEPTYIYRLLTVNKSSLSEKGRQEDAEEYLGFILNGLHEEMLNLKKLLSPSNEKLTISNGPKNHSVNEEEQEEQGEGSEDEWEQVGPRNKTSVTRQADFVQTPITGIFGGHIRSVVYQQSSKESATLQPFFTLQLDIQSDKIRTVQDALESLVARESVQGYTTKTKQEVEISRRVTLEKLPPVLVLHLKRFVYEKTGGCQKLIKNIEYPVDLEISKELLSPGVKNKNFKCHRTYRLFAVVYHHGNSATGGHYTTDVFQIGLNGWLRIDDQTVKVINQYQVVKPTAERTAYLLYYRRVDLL
Sequence of UCHL1 (P09936 whole entry, looked up): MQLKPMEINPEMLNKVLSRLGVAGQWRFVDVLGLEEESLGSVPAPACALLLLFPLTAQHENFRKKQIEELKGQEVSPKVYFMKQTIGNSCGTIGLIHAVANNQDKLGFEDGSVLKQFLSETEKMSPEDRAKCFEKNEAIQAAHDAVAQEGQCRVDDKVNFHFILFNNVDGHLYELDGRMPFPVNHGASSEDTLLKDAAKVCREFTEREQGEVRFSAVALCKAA

Regarding `Cc1ccc(C(=O)NCCNC(=O)CCl)cc1`, the “log2 ratio of Biotin-Ahx-Ub-VS probe labelling” value is -0.182 with OTUD6B; -0.711 in the assay with OTUD7B; -0.064 with PRPF8; -0.134 with PSMD7; -1.75 (active) in the assay with UCHL1; 0.104 with UCHL3. The “log2 ratio of Biotin-Ahx-Ub-VS probe labelling” value is -0.144 with UCHL5, -0.111 with USP10, -0.0554 with USP15 and -0.0901 with USP16.

The record behind these values is the supplement of paper PMC11732987, “Enantioselective OTUD7B fragment discovery through chemoproteomics screening and high-throughput optimisation” (Communications Chemistry, 2025).
